According to PubChem BioAssay AID1259240 (Keith Lab, Institute of Cancer Science, University of …, 2017):
Unmarked numbers belong to inactive results. Active and inactive are the calls of the source. Rule as the data show it: active = fold change mostly below about -2 (no sharp cut-off); inactive = mostly above about -1.8.

Assay: TERT promoter activity modulators, primary screen, cell-based, luciferase reporter, human (AID 1259240)
Conditions: A2780 TERT promoter luciferase reporter, 16 h; at 20 µM, fold versus average of vehicle-only wells

SMILES | fold change | outcome
CCOC(=O)Cn1c(=O)oc2cc(S(=O)(=O)NC3CCCC(C)C3C)ccc21 (stereo not given) | 1.21 | 
CC(=O)Oc1ccc(/C=c2\sc3nc(-c4ccco4)nn3c2=O)cc1 | -1.31 | 
CSc1nsc(SC)c1C(=O)NCCNS(=O)(=O)c1ccc(C)cc1 | -1.37 | 
C=CCN1C(=O)C2(/C(=C(/O)c3ccccc3)C(=O)C(=O)N2CCCN2CCOCC2)c2ccccc21 (stereo not given) | 1.29 | 
COc1cc(Nc2nc3ccccc3n3cnnc23)cc(OC)c1OC | 1.1 | 
CCOc1ccc(C2CC(=O)Nc3cc4c(cc32)OCO4)cc1Cl (stereo not given) | -1.12 | 
O=C(O)c1c2c(nc3ccc(S(=O)(=O)N4CCC(C(=O)N5CCCCCC5)CC4)cc13)CCCC2 | 1.03 | 
CC(C)CNC(=O)CSc1nc(-c2cccs2)cc(C(F)(F)F)n1 | -2.24 (active) | 
CN(Cc1ccccc1)C(=O)C1CCCN(S(=O)(=O)c2ccc3c(c2)oc(=O)n3C)C1 (stereo not given) | -1.14 | 
CCOC(=O)C1CCN(c2c(NCCN(C)C)c(=O)c2=O)CC1 | 1.32 | 
Cc1ccc(N2C(=O)c3n[nH]c(C)c3C2c2ccccc2Cl)cc1 (stereo not given) | -1.14 | 
COCCN1C(=O)C(=O)/C(=C(\O)c2ccc(OC)cc2)C12C(=O)N(C)c1ccccc12 (stereo not given) | -1.95 | 
COc1ccc2cc(S(=O)(=O)c3ccc(Cl)cc3)c(=O)oc2c1 | -2.33 (active) | 
Cn1c(C(=O)N2CCC(C(=O)NCCc3c[nH]c4ccccc34)CC2)cc2sccc21 | -1.05 | 
COc1ccc(OC)c(S(=O)(=O)c2cc3cccc(OC)c3oc2=O)c1 | -1.07 | 
O=C(CSc1nc(-c2ccco2)cc(C(F)(F)F)n1)N1CCOCC1 | -2.11 (active) | 
CC(=O)c1cccc(NC(=O)Nc2ccc3snnc3c2)c1 | -1.05 | 
CCCC1=NN(C(=O)CSCc2ccccc2Cl)C(O)(C(F)(F)F)C1 (stereo not given) | -2.03 (active) | 
CCc1ccc2c(c1)c1n[nH]c(=S)nc1n2C | -1.88 | 
Cn1c(=O)[nH]c(=O)c2c1nc(NCCc1ccccc1)n2CCO | -1.23 | 

SMILES | fold change | outcome
O=C(c1ccc(CSCc2ccccc2F)o1)N1CCN(c2ccc(N3CCOCC3)nn2)CC1 | 1.7 | 
CCN1CCN(S(=O)(=O)c2ccc3[nH]c(=O)oc3c2)CC1 | 1.02 | 
O=S(=O)(NCc1ccc2c(c1)OCO2)c1cccc2cccnc12 | -1.35 | 
COc1ccc(S(=O)(=O)c2cc3ccc(O)cc3oc2=O)cc1OC | -1.34 | 
CCCCN1C(=O)C(O)(CC(=O)c2cccs2)c2ccccc21 (stereo not given) | -1.63 | 
O=C(NC1(C(F)(F)F)NC(=O)N(Cc2ccco2)C1=O)c1ccncc1 (stereo not given) | -2.35 (active) | 
Cn1c(=O)oc2cc(S(=O)(=O)N3CCC(C(=O)NCC4COc5ccccc5O4)CC3)ccc21 (stereo not given) | -1.13 | 
Cc1nc2c3ccccc3n3c(CCCC(=O)NCc4ccccn4)nnc3n2n1 | -1.25 | 
CCCCNc1c(N2CCN(C(=O)OCC)CC2)c(=O)c1=O | 1.31 | 
COc1ccc(S(=O)(=O)n2nc(-c3ccc(OC)cc3OC)cc2N)cc1 | 1.19 | 
CC(C)Cc1nnc(NC(=O)CSc2ncn[nH]2)s1 | -1.25 | 
CN1CCN(C(=O)C2CCN(c3ccc(N4CCOCC4)nn3)CC2)CC1 | -1.4 | 
COc1ccccc1OCC(O)Cn1c(=N)n(CCN2CCOCC2)c2ccccc21 (stereo not given) | -1.29 | 
COc1ccc(Cl)cc1N1CC(O)=C(c2nc3ccccc3c(=O)[nH]2)C1=N |  | inactive
Cc1ccccc1N1CC(O)(c2ccccc2)[N+]2=C1SCCC2 (stereo not given) | -1.05 | 
CCN(CCO)CCNc1cc(N2CCCC(C)C2)c2noc3c2c1C(=O)c1ccccc1-3 (stereo not given) | -6.87 (active) | 
COc1ccc(-c2csc3nc(-c4ccccc4F)oc(=O)c23)cc1OC | -1.03 | 
CCOC(=O)c1nn(-c2ccc(F)cc2)c(=O)c2c(NC(=O)CCCl)scc12 | -3.04 (active) | 
c1ccc(N2CCN(c3nc4ccccc4n4cnnc34)CC2)cc1 | 1.17 | 
CC(C)CNC(=O)CCN1C(=O)c2ccccc2S1(=O)=O | -2.25 (active) | 
